The panel holds about 83,000 compounds, 20% with a hit somewhere; the sample as a whole holds those more often.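 Assay: single dose, 48 h. Readout: percent growth (0 = no net growth; negative = cell death). Active: <10.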 Values without a mark were called inactive. Activity calls are given as the source filed them.
Tests used:
Assay in all cases: NCI-60 one-dose screen, 48 h (100 = growth as untreated, 0 = no growth, -100 = all killed)
Details in all cases: 10 µM
[1] = tested on: DU-145 prostate
[2] = tested on: MDA-MB-231 breast
[3] = tested on: SF-268 CNS
[4] = tested on: SF-295 CNS
[5] = tested on: SF-539 CNS
[6] = tested on: UACC-257 melanoma
[7] = tested on: M14 melanoma
[8] = tested on: MALME-3M melanoma
[9] = tested on: RXF 393 renal
[10] = tested on: K-562 leukemia

Structure (SMILES)	growth [1]	growth [2]	growth [3] [%]	growth [4]	growth [5]	growth [6]	growth [7]	growth [8] [%]	growth [9]	growth [10] [%]
C/C=C/CC(C)C(O)C1C(=O)NC(CC)C(=O)N(C)CC(=O)N(C)C(CC(C)C)C(=O)NC(C(C)C)C(=O)N(C)C(CC(C)C)C(=O)NC(C)C(=O)NC(C)C(=O)N(C)C(CC(C)C)C(=O)N(C)C(CC(C)C)C(=O)N(C)C(C(C)C)C(=O)N1C (stereo unspecified)	39%	-6.48% (active)	38.3	-16.7% (active)	-1.51% (active)	1.79% (active)	4.21% (active)			
COc1cc(OC)c2ccc(=O)oc2c1	102%	93.4%	102	100%	106%	98.1%	115%	136	123%	
Cc1cc(=O)[nH]c(NN=C2CCCC2)n1	112%	102%	112	108%	107%	125%	112%	108	121%	
COCCCC/C(=N\OCCN)c1ccc(C(F)(F)F)cc1	123%	74%	102	90.3%	109%	106%		112	97.4%	
O=C(O)c1cccc([N+](=O)[O-])c1O	109%	103%	106	90.8%	114%	107%	94.1%			106
COc1cc([C@@H]2c3cc4c(cc3[C@H](O)[C@H]3COC(=O)[C@H]23)OCO4)cc(OC)c1OC	-23.9% (active)	10.1%	27.3	-14.1% (active)	5.77% (active)	53.2%	6.41% (active)	54.2	41%	
CC(=O)Nc1cccc(Cl)c1C	106%	99.5%	92.3	105%	107%	84.9%	108%	101	106%	
CC1=C(/C=C/C(C)=C/C=C/C(C)=C/CO)C(C)(C)CCC1	112%	102%	114	110%	105%	99.9%	104%	120		
O=S(=O)(O)C(Nc1ccccc1)c1ccccc1 (stereo unspecified)	110%	99.1%	107	107%	93.6%	140%	98.7%			87.6
Nc1ccc(CC(=O)O)c(N)c1		103%	94	104%	102%	101%	100%	94.3	102%	104
CCOC(=O)C(C#N)Cc1ccccc1 (stereo unspecified)			113	104%	114%	117%	108%	136	124%	125
COC(=O)Nc1nc2ccc(C(=O)c3cccs3)cc2[nH]1	-1.55% (active)	24%	36.9	-9.66% (active)	10.3%	56%	3.53% (active)	36.2	44.9%	
CC1=CC(=O)c2ccccc2C1=O	113%	98.8%	119	109%	104%	104%	107%			
CCCCCCCCCCCCCCCCC1CC(=O)OC1=O (stereo unspecified)	121%	98.3%	113	99.3%	104%	104%		114	116%	
O=C(CC(=O)c1ccccc1O)c1ccccc1	91.8%	91.1%	90.7	89.5%	95.5%	95.7%	97.4%	115	103%	
S=C(Nc1ccccc1)N1CCCCC1		98.5%	107	98.2%	96.7%	95.9%	97.3%	107	109%	110

Structure (SMILES)	growth [1]	growth [2]	growth [3] [%]	growth [4]	growth [5]	growth [6]	growth [7]	growth [8] [%]	growth [9]	growth [10] [%]
CCCC(=O)c1cc(C)ccc1OC	119%	93.8%	96	125%	94.9%	112%		135	109%	
O=[N+]([O-])c1ccc(N=Nc2ccccc2)cc1		88.9%	89.6	91.3%	98.8%	108%	102%	101	107%	87.2
O=C1c2ccccc2C(=O)N1OCc1ccccc1	112%	104%	106	110%	102%	122%	108%	98.2	122%	
Nc1ccc(C(=O)c2ccc(N)c(Br)c2)cc1Br		24.8%		17.6%	-11.2% (active)	67.1%		78.8	-17.4% (active)	15.7
Nc1ccc(NC(=O)c2cccc(N)c2)cc1	108%	97.1%	102	92.5%	96.3%		104%	85.7		
O=C(O)CCCc1ccccc1	119%	117%	118	110%	120%	104%	101%	118	113%	
c1ccc(/C(=N\N=C(/c2ccccc2)c2cccs2)c2cccs2)cc1	105%		97	95.8%	111%	106%	101%		108%	83.6
CN(C)c1ccc(CNC(C(=O)c2ccccc2)c2ccccc2)cc1 (stereo unspecified)		107%	96.9	98.1%	111%	94.9%	114%	94.2		94.8
Cc1ccccc1N=C(c1ccccc1)C1C(=O)c2ccccc2C1=O		98.7%	88.1	93.6%	77.8%	96%				61.8
CCn1c(=O)n(C)c2c(=O)n(C)c(=O)n(C)c21		110%			106%	99%	101%		109%	107
CCCNc1ccc(C2=NCCCN2)cc1	103%	98.7%	98.9	91%	102%	99.8%	96.1%			89.8
O=[N+]([O-])c1ccc(O)c(S(=O)(=O)O)c1	110%	88.7%	114	102%	100%	99.3%	109%	127	117%	
CC(=O)C1CCCCC1	111%	102%	107	92.4%	111%		106%	107	99.1%	
O=C(O)C(c1ccccc1)C(O)c1ccccc1 (stereo unspecified)		102%	105	96.5%	98.4%	85.7%	104%	117	107%	100
Cc1nc2ccccc2c2nnc(SCC(=O)N(Cc3ccccc3)c3ccccc3)n12		92.1%	94.6	88.2%	99.2%	92.8%	119%			85.9
CC1CCC(C(=O)O)N1 (stereo unspecified)		102%	97.5	101%	95%	103%	102%	102	109%	98.4
